Screening data from PubChem.
MARV entry inh: blocks Marburg virus binding to or entry into cells. AID 540276. 300,000 compounds, 1.8% hits. Marburg virus pseudotyped entry inhibition, cell reporter. Potency, µM (titrated, usually from 37.8 µM), without a hit: at the top dose activity change, negative = inhibition, hits mostly inhibitors; calls by dose curve; tested in HEK293 cells; also: potency is read from the fitted curve at half-maximal effect; % is scaled to controls: 0 for no effect and ±100 for the full control effect
Vaccinia mCherry: inhibitors of vaccinia virus infection (mCherry reporter signal); 310,000 compounds, 0.63% hits; Potency, µM (highest dose often 36.5 µM), without a hit: at the top dose activity change, negative = inhibition, most hits filed as inhibitors; Vaccinia virus mCherry reporter infection, fluorescence; calls by dose curve; tested in A549 cells; also: potency is read from the fitted curve at half-maximal effect; % is scaled to controls: 0 for no effect and ±100 for the full control effect; nearly all actives have a fitted effect of over 35% in size
CHX counter: counter-screen hit for Shiga toxin inhibitors, cycloheximide; cell reporter, cycloheximide protein synthesis inhibition counterscreen; max response, %; 300,000 compounds, 12% hits; in the data active = max response mostly above about 13%, no sharp cut-off; inactive = mostly below about 14%; also: read at 38.3 µM for the half of the compounds with a filed dose; 0% is about no effect
Vaccinia Venus: inhibitors of vaccinia virus (Venus reporter) | Vaccinia virus Venus reporter expression, fluorescence | 330,000 compounds, 0.46% hits | Potency, µM (titrated, usually from 36.5 µM), without a hit: at the top dose activity change, negative = inhibition, hits mostly inhibitors; calls by dose curve; tested in A549 cells; also: potency is read from the fitted curve at half-maximal effect; % is scaled to controls: 0 for no effect and ±100 for the full control effect; nearly all actives have a fitted effect of over 30% in size
LASV entry inh: Lassa virus entry inhibition. 300,000 compounds, 1.2% hits. Potency, µM (titrated, usually from 37.9 µM), inactives show top-dose activity change, negative = inhibition, actives largely listed as inhibitors. Lassa virus pseudotype entry inhibition, cell reporter; calls by dose curve; tested in HEK293 cells; also: potency is read from the fitted curve at half-maximal effect; % is scaled to controls: 0 for no effect and ±100 for the full control effect; nearly all actives have a fitted effect of over 50% in size
Shiga toxin inh: inhibitors of Shiga toxin in Vero cells. inhibition, % at 38.7 µM. AID 2315. Vero cells, Shiga toxin protein synthesis inhibition reporter. 290,000 compounds, 9.2% hits; in the data active = inhibition mostly above about 28%, no sharp cut-off; inactive = mostly below about 43%; also: 0% is about no effect
Active calls of the source: *; i = inactive; ? = inconclusive; / = no result given; + = active, no number; [ ] = remark or other dose. The full list was thinned out, with hits kept by preference.

SMILES	MARV entry inh	Vaccinia mCherry	CHX counter	Vaccinia Venus	LASV entry inh	Shiga toxin inh
Cc1ccc(NC(=O)c2csnn2)c(C)c1	1%	-13%	22*	-10%	25%	32
COc1ccc(CNC(=O)COC(=O)CCc2nc3ccccc3c(=O)[nH]2)cc1	0%[46.1 µM]	0%	12	-9%	-23%	-12
CC(=O)N1N=C(c2cccs2)CC1c1ccc(Br)cc1 (stereo unspecified)	/	/	32*	/	/	33
CCOC(=O)c1cc(-c2ccccc2)sc1NC(=O)C(C)C	7%	-18%	4	-12%	16%	10
Cc1cc(C)n(-c2ccc(C(=O)NCC3Cc4cc(-c5cnccn5)ccc4O3)cc2)n1 (stereo unspecified)	/	-8%	/	-7%	/	/
O=C(Nc1ccccc1C(F)(F)F)N1CCOc2ccc(Cl)cc21	/	10%	/	-5%	?	/
COc1ccc(CN2CCOc3ccc(CN4CCC(Oc5cccnc5)CC4)cc3C2)cc1C	/	-26%	/	-10%	/	/
Cc1ccccc1C(=O)c1cccn1CC(=O)NCc1ccccc1Cl	/	/	22*	/	/	50*
Cc1ccc(NC(=O)c2ccc([N+](=O)[O-])cc2Cl)nc1	?	i	75*	-5%	?	125*
Cc1cnc(SCc2ccccn2)nc1C1CCCN(C(=O)c2coc3c2C(=O)CCC3)C1 (stereo unspecified)	/	-24%	/	-20%	/	/
CCCCSc1nnc2c(n1)OC(c1ccc(Br)s1)N(C(C)=O)c1ccccc1-2 (stereo unspecified)	-14%[46.1 µM]	i	/	-3%	2%[46.1 µM]	/
COc1ccc(-n2c(C)nn(C)c2=O)cc1	5%	/	-6	/	2%	-4
O=C(Nc1ccc(N2CCOCC2)cc1)c1cc2ccccc2o1	?	/	54*	-31%	-1%	76*
CCCOc1cc(N(CC)CC)ccc1/C=C(/C#N)c1nc2ccc(C)cc2[nH]1	?	i	16	104%	-27%	8
Cc1ccc(C(=O)Nc2cc(Cl)ccc2-n2cncn2)o1	7%[46.1 µM]	?	/	-2%	-1%	/
Cc1ccc(OCCNC(=O)c2ccc(C)cc2)cc1	/	/	46*	/	/	79*
O=C(Nc1ccc(C(F)(F)F)cc1)c1ccc2ncsc2c1	/	/	35*	/	/	156*
COc1cc(Br)cc(/C=N/NC(=O)Cc2ccc(C(F)(F)F)cc2[N+](=O)[O-])c1O	?	20µM*	-2	13µM*	?	-5
CN(C)c1ccc(/C=C/c2cc(/C=C/c3ccc(N(C)C)cc3)c3ccccc3n2)cc1	/	-13%	/	61%	/	/
CCOc1ccccc1NC(=O)c1c(NC(=O)C(C)Oc2ccc(Cl)cc2)sc2c1CCCCC2 (stereo unspecified)	/	-12%	/	0%	10%[46.1 µM]	/
O=C(COc1ccccc1Cl)Nc1nc2c(s1)CCCC2	?	20%	/	9%	?	/
Cc1cc(C)cc(NC(=O)Nc2cccc(S(N)(=O)=O)c2)c1	-19%[14.2 µM]	-13%	-1	0%	-15%	12
O=C(N/N=C/c1c(O)n(CCc2ccccc2)c(=O)[nH]c1=O)c1ccccc1O	-2%	/	24*	/	/	29
Cc1ccc2nc3ccc(N4CCCCCCC4)nn3c(=O)c2c1	15%	/	28*	/	?	56*
Cc1nnc(SCC(=O)Nc2nc(-c3ccc(F)cc3)cs2)[nH]c1=O	?	13µM*	21*	?	-11%[46.1 µM]	45
SMILES	MARV entry inh	Vaccinia mCherry	CHX counter	Vaccinia Venus	LASV entry inh	Shiga toxin inh
Cc1ccc(OCc2cc(C(=O)NC3CCCCC3)no2)cn1	/	/	8	/	/	-6
COc1ccccc1N(O)C1CC(=O)N(c2ccc(Br)cc2)C1=O (stereo unspecified)	0%	/	27*	/	-7%	42*
Cc1cc(C)cc(C(=O)Nc2ccc(-c3cn4cccnc4n3)cc2)c1	-1%[46.1 µM]	-21%	/	?	-14%[46.1 µM]	/
Cc1cc(OCc2cc(C(=O)N3CCCCCC3)no2)cc(C)c1Cl	?	i	61*	-18%	-15%	128*
Cc1ccc(-c2csc(NC(=O)CSc3nc(C)cs3)n2)cc1	7%	/	42*	/	26%	111*
Cc1ccc(Cn2c(C)c3cnn(CC(=O)NC4CCCC4)c(=O)c3c2C)cc1	/	?	10*	-16%	/	30*
Cc1oc2ncn(CC(C)C)c(=O)c2c1C(=O)NCCCN(C)Cc1ccccc1	/	i	/	-16%	?	/
CN(C)c1ccc(/C=N\NC(=O)CC#N)cc1	-17%[46.1 µM]	i	30	-3%	-24%[46.1 µM]	35*
O=C(COc1ccc(Br)cc1Cl)NC(=O)Nc1ccc2c(c1)OCCO2	19%[46.1 µM]	-12%	36*	-4%	-4%[46.1 µM]	63*
COc1cccc(-n2ccnc2SCC(=O)Nc2ccc(Cl)c(Cl)c2)c1	/	i	/	-9%	0%[46.1 µM]	/
O=C(O)c1ccc(/C=N/NC(=O)C(O)(c2ccccc2)c2ccccc2)cc1	-1%[46.1 µM]	-12%	-3	-14%	6%[46.1 µM]	-9
CC(=O)N1CCN(c2ccc(NC(=O)c3ccccc3C)cc2)CC1	?	i	10*	-16%	6%	4
Cc1nnc(N2CCN(C(=O)Nc3cc(F)ccc3F)CC2)c2nn(-c3ccc(Cl)cc3)c(C)c12	/	11µM*	/	?	?	/
Cc1cccc(Nc2nc(-c3sc(C)nc3C)cs2)c1	?	-17%	29*	?	?	50*
Cc1cccc(C)c1NC(=S)N/N=C/c1ccc(OCCC(C)C)cc1	?	/	10	/	?	-10
CC(=O)NC1=C(C#N)CCC1	/	-15%	/	-6%	/	/
O=C(N/N=C/c1cccnc1)c1ccc(O)cc1	-2%[46.1 µM]	-1%	19*	-8%	?	40
COc1ccc(C(=O)O/N=C(\N)c2cccc(C)c2)cc1OC	/	/	36*	/	/	45*
CC(C)(C)c1ccc(C(=O)c2c[nH]c(C(=O)NCc3cccnc3)c2)cc1	?	/	20*	/	3%	23
